# Source: PubChem BioAssay
# HT1080 IDH1KD tx = qHTS for induction of synthetic lethality in tumor cells producing 2HG: qHTS for the HT-1080-IDH1KD cell line | HT-1080 IDH1 knockdown viability, ATP luminescence, 48 h | Potency, µM (series often up to 46.1 µM), without a hit: top-dose activity, negative = toxicity, actives largely listed as cytotoxic | 360,000 compounds, 2% hits | AID 686971, 2013;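 note: potency is the fitted concentration of half-maximal effect; 0% = DMSO wells and -100% = cell-free medium wells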
#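 HT-1080-IDH1KD cells (IDH1 knocked down), 750/well in RPMI with 5% FBS, treated with compound 48 h at 37 degrees C. Viability by CellTiter-Glo luminescence, normalised to DMSO and no-cell wells; concentration-response curves classed.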
# DT40 TDP1 no CPT = qHTS for Inhibitors of human tyrosyl-DNA phosphodiesterase 1 (TDP1): qHTS in cells in absence of CPT | DT40 Tdp1-/- hTDP1 cells, no CPT, ATP luminescence, 48 h | Potency, µM (top dose mostly 46.2 µM), without a hit: at the top dose activity change, negative = growth inhibition, usual class: inhibitors | 420,000 compounds, 15% hits; note: potency is the fitted concentration of half-maximal effect; nearly all actives have a fitted effect of over 55% in size
#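 Cells were dispensed at 400 per well, compounds added by pin tool, plates incubated ≥48 hr at 37 °C, then CellTiter-Glo added for 30 min at room temperature before luminescence reading. Line: DT40 Tdp1-/- complemented with hTDP1; camptothecin omitted.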
# IL-1B inflam inh = qHTS for Inhibitors of Inflammasome Signaling: IL-1-beta AlphaLISA Primary Screen; activity change, % at 57.5 µM; THP-1 LPS/ATP IL-1B secretion, AlphaLISA, 16 h; hits give low values; 360,000 compounds, 4.7% hits; in the data active = activity change below about -50%; inconclusive = mostly about -30% to -49%
#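 Secreted IL-1B measured by AlphaLISA bead assay after 16 h compound exposure of THP-1 cells; compounds (final up to 57.5 uM) added 1 h before LPS (250 ng/mL) and ATP (1.25 mM) stimulation; lower signal means less secretion.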
# HT1080NT lethal = qHTS for induction of synthetic lethality in tumor cells producing 2HG: qHTS for the HT-1080-NT fibrosarcoma cell line; Potency, µM (series often up to 46.1 µM), for the others: at the top dose activity, negative = less viability, actives largely listed as cytotoxic; HT-1080-NT fibrosarcoma viability, CellTiter-Glo ATP luminescence, 48 h; 360,000 compounds, 1.6% hits;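 note: NT is the 2HG producing partner of a matched IDH1 knockdown line; potency is the fitted concentration of half-maximal effect; 0% = DMSO-treated cells and -100% = media-only wells without cells; nearly all actives have a fitted effect of over 55% in size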
#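 750 cells/well, RPMI + 5% FBS; 2 h settle, compound pin-transfer, 48 h at 37 degrees C. CellTiter-Glo 10 min RT, luminescence. Normalized to DMSO and media-only wells.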
# ALOX12 inh = Primary qHTS assay for inhibitors of human arachidonate 12S-lipoxygenase (ALOX12): Round 2; purified 12hLO, xylenol orange hydroperoxide absorbance; Polyunsaturated fatty acid lipoxygenase ALOX12 (Homo sapiens), P18054; 580,000 compounds, 1.1% hits; Potency, µM (doses to about 108 µM), inactives show at the top dose activity change, negative = inhibition, most hits filed as inhibitors; note: potency is the fitted concentration of half-maximal effect
# Target sequence (P18054 whole entry, looked up): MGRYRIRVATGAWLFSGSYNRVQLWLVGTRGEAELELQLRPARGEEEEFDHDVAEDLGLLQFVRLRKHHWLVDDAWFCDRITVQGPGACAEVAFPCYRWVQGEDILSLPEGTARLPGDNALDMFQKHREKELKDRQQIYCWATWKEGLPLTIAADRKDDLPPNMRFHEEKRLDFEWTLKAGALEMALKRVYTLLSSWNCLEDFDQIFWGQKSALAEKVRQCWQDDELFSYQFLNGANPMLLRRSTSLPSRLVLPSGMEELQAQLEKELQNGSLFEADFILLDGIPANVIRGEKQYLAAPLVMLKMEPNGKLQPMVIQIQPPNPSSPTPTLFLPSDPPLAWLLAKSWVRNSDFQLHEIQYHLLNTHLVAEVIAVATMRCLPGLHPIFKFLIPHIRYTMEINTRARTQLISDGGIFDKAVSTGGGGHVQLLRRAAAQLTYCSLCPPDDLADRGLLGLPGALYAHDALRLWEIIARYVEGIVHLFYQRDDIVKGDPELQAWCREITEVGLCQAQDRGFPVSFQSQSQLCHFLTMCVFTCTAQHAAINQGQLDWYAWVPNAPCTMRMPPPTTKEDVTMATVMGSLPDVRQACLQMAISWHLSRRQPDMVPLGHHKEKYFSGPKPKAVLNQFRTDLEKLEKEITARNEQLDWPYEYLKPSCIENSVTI
#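 Hydroperoxide product was detected by ferrous iron/xylenol orange as the 573 to 405 nm absorbance ratio. Arachidonic acid at 40 uM (final) was turned over for 30 min at room temperature by 150 nM human 12hLO, pH 7.0 Hepes buffer, after 15 min compound preincubation.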
# DT40 TDP1 CPT = qHTS for Inhibitors of human tyrosyl-DNA phosphodiesterase 1 (TDP1): qHTS in cells in presence of CPT; 420,000 compounds, 12% hits; chicken DT40 Tdp1-/-;hTDP1 cells + 20 nM CPT, ATP luminescence, 48 h; Potency, µM (titrated, usually from 46.2 µM), for the others: at the highest dose activity change, negative = growth inhibition, hits mostly inhibitors; note: potency is the fitted concentration of half-maximal effect; nearly all actives have a fitted effect of over 55% in size
#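 Cell growth measured by CellTiter-Glo luminescence after a minimum 48 h, 37 C compound exposure with 20 nM CPT in Tdp1-knockout DT40 cells stably expressing hTDP1, seeded 400/well; qHTS titration format.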
# An asterisk follows results filed as active; ? = inconclusive; · = no result shown; [ ] = remark or other dose. Many of the other results were omitted from the sample, so hits are more common in it than they were. Unless noted, calls come from the whole dose curve; as a rule, active = well fitted curve in the direction sought with a large enough effect; inconclusive = small, poorly fitted or top-dose-only effect, or another doubt; inactive = no such curve, though single readings can be large; an effect the other way counts as inactive or inconclusive. Unless noted, % is set by controls: 0 for no effect and ±100 for the full control effect.
SMILES,HT1080 IDH1KD tx,DT40 TDP1 no CPT,IL-1B inflam inh,HT1080NT lethal,ALOX12 inh,DT40 TDP1 CPT
Clc1cccc(-c2noc(CSc3nc4ccccc4o3)n2)c1,·,·,·,·,7%,·
CC1CCN(c2ccc(/C=C(\C#N)c3nn(-c4ccccc4)c(N)c3C#N)cc2[N+](=O)[O-])CC1,?,8.2µM*,0,?,-14%,18µM*
O=C(NCC(c1cccs1)N1CCOCC1)c1cccc(NC(=O)c2cccs2)c1 (configuration not stated),·,·,·,·,39%,·
COc1ccc2c(C)c(CCC(=O)NCCc3ccc(OC)c(OC)c3)c(=O)oc2c1,·,?,·,·,-20%,13µM*
COc1cccc(OC)c1C(=O)OCc1c(-c2ccccc2)ncc2ccccc12,-1%,18µM*,-7,-2%,1%,21µM*
CCn1c(C)[n+](Cc2ccccc2)c2ccc(C(=O)OC)cc21,-3%,-25%,-12,-1%,?,2%
O=C(CN1CCCC1)Nc1cccc(Cl)c1Cl,0%,-9%,5,4%,-4%,8%
C=C1CC[C@@H]2[C@](C)(CO)[C@H](O)CC[C@@]2(C)[C@@H]1C/C=C1/C(=O)OCC1O (some centres not stated),?,8.2µM*,-87*,?,-8%,15µM*
Cc1cc(C)cc(-c2ccc(CN3C4CCC3CN(C(=O)c3ccncc3)C4)cc2)c1,·,·,·,·,8%[6.33 µM],·
CN(C)C(CNC(=O)c1cccc(S(=O)(=O)N2CCN(c3ccccc3)CC2)c1)c1ccccc1 (configuration not stated),-4%,?,-27,-16%,3%,?
COc1cccc(CNC(=O)C(C)n2ccc3cc(S(=O)(=O)N4CCCC4)ccc32)c1 (configuration not stated),-13%,-29%,0,-5%,-18%,?
CC(C)COC(=O)N1CCCCC1c1cc(C(=O)Nc2ccccc2)no1 (configuration not stated),-5%,?,-25,-2%,-2%,18µM*
COc1ccc(OC)c(Nc2nc(N)c([N+](=O)[O-])c(NCc3ccccc3)n2)c1,10%,?,·,21%,285%,?
COc1ccc(S(=O)(=O)N2CCC(Oc3ccc(-n4cnnn4)cc3)CC2)cc1,·,-25%,·,·,-14%,10µM*
O=C(O)C1=NOC2CN([S+](=O)([O-])CCC(F)(F)F)CC12 (configuration not stated),·,·,·,·,-2%[6.33 µM],·
COc1ccccc1CN(C)CC(O)COc1c(C)ccc(C)c1C (configuration not stated),·,·,·,·,-12%,·
CCCCc1c(O)nc2ccccn2c1=O,0%,1%,23,5%,4%,-8%
Cn1cc(-c2ccc3c(c2)N(CC2CCCCC2)C(=O)COC3)cn1,·,·,·,·,14%,·
CSC1=N/C(=C\C=C\c2ccco2)C(=O)S1,·,·,·,·,3.2µM*,·
CC(=O)N/N=C/c1c(C)[nH]n(-c2ccccc2)c1=O,-21%,?,0,-17%,-24%,-16%
CCNc1nc(NC(C)C)nc(SCCOC(=O)c2ccccc2)n1,-8%,?,14,-7%,-20%,15µM*
Cc1ccc(C(=O)N(Cc2nc(-c3ccc(C)cc3)no2)C(C)C)cc1,-19%,16µM*,33,-28%,?,?
CCNC(=O)CSc1nnc(-c2ccncc2)n1CC(F)(F)F,·,·,·,·,7%,·
CCC1CCc2nc3sc(C(=O)Nc4ccc(C)cc4)c(N)c3cc2C1 (configuration not stated),·,7.3µM*,·,·,-14%,12µM*
O=C(c1nc(-c2ccc(Cl)cc2)n2c1CCCCC2)N1CCN(c2ccccc2F)CC1,·,16µM*,·,·,-16%,?
SMILES,HT1080 IDH1KD tx,DT40 TDP1 no CPT,IL-1B inflam inh,HT1080NT lethal,ALOX12 inh,DT40 TDP1 CPT
O=C1CCC2(CCN1)CCN(C(=O)C1CCC1)CC2,·,·,·,·,28%,·
CCOC(=O)C1(Cc2ccccc2)CCN(CC2CC=CCC2)CC1 (configuration not stated),-9%,?,28,-13%,-11%,-14%
O=C(NC1CC1)[C@@H]1CN(Cc2cc(F)c(F)cc2F)C[C@H]1CO,·,·,·,·,30%,·
COc1ccc(CNc2ncnc3ccc(-c4ccc(N(C)C)cc4)cc23)c(OC)c1,·,?,·,·,-24%,23µM*
O=C(NC(=S)N1CCN(c2ccc(Cl)cc2[N+](=O)[O-])CC1)c1ccco1,-12%,?,12,-11%,-12%,?
CN(C)CCCN(C(=O)CCOc1ccccc1)c1nc2c(F)cccc2s1,7.3µM*,4.6µM*,-60*,15µM*,7%,5.8µM*
COc1ccc(C(CNC(=O)COc2ccc(Cl)c(C)c2)N2CCOCC2)cc1 (configuration not stated),·,?,·,·,-18%,21µM*
CCCCCc1c(-c2ccccc2F)ncn1CCc1ccccc1OC,?,18µM*,-95*,?,-74%,16µM*
CN(C)S(=O)(=O)c1cccc(NC(=O)COc2ccccc2C(=O)NCc2ccccc2)c1,0%,?,-7,-5%,-24%,16µM*
CCCC(=O)Nc1c(C)cccc1CC,·,·,·,·,0%,·
C/C=C/c1ccc(OCCn2nnc3ccccc32)c(OC)c1,-4%,15µM*,0,-16%,0%,18µM*
Cc1cccc(-c2cc(C(=O)Nc3cc(C)n(C)n3)c3ccccc3n2)c1,·,·,·,·,-6%,·
Cc1ccc(Cn2c(C3CCCN3c3nc(C)cs3)nc3cc(C(=O)NCCCO)ccc32)cc1 (configuration not stated),6%,2%,-3,-5%,-40%,-15%
CCNC(=O)C1(C)CCCN(Cc2ccc(Oc3ccccc3)cc2)C1 (configuration not stated),13%,18µM*,-2,18%,-16%,13µM*
Cc1nn(CCO)cc1CN1CCN(C(=O)c2ccoc2)CC(O)C1 (configuration not stated),·,·,·,·,31%,·
